Shiga toxin inh: blocks Shiga toxin action in Vero cells. actives 9.2% (n = 290,000). Vero cells, Shiga toxin protein synthesis inhibition reporter. inhibition, % at 38.7 µM; in the data active = inhibition mostly above about 28%, no sharp cut-off; inactive = mostly below about 43%; note: 0% is about no effect
CHX counter: counter-screen hit for Shiga toxin inhibitors, cycloheximide. cell reporter, cycloheximide protein synthesis inhibition counterscreen. max response, %. actives 12% (n = 300,000); in the data active = max response mostly above about 13%, no sharp cut-off; inactive = mostly below about 14%; note: read at 38.3 µM for the half of the compounds with a filed dose; 0% is about no effect
HCV inhibitor: blocks hepatitis C virus | AID 651820 | actives 3.4% (n = 340,000) | Potency, µM (highest dose often 41.8 µM), inactives show at the top dose activity change, negative = inhibition, actives largely listed as inhibitors | Huh7.5.1 HCVcc-Cre infection, luciferase reporter, 44 h; note: potency is the fitted concentration of half-maximal effect; % is set by controls: 0 for no effect and ±100 for the full control effect
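A cell-based infection assay in which seeded cells (1,000 per well) receive test compound after 4 h, are inoculated with HCVcc-Cre at approximately 0.5 moi, and are incubated 44 h before luminescence detection.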
Pf growth 48h: inhibits P. falciparum growth in the first generation, 48 h | P. falciparum luciferase growth in erythrocytes, 48 h | Potency, µM (highest dose often 28.7 µM), without a hit: at the top dose activity change, negative = inhibition, hits mostly inhibitors | actives 5.9% (n = 310,000) | AID 504832; note: potency is the fitted concentration of half-maximal effect; % is set by controls: 0 for no effect and ±100 for the full control effect
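Parasite viability was followed by luminescence of a genomically integrated firefly luciferase. Cultures held 0.1% parasitemia at 2% hematocrit (final), incubated under 5% CO2 at 37 C.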
HCMV antiviral: human cytomegalovirus inhibition; HFF cells, HCMV-luciferase reporter, 72 h; active compounds read low; activity change, negative = inhibition, % at 57.5 µM; actives 4.5% (n = 410,000); AID 1259415; in the data active = activity change below about -60%; inconclusive = no clear call, values can overlap the other calls; inactive = above about -39%; note: % is set by controls: 0 for no effect and ±100 for the full control effect
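Screen run at 2 compound doses on HFFs infected with reporter HCMV, MOI 1 PFU/cell. Luciferase activity from cell lysates at 72 h post infection gave inhibition relative to buffer-only and Salinomycin wells.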
Pf growth 96h: inhibits malaria parasite growth, 96 h; P. falciparum luciferase reporter growth, 96 h; actives 6.9% (n = 320,000); Potency, µM (titrated, usually from 28.7 µM), for the others: at the highest dose activity change, negative = inhibition, actives largely listed as inhibitors; note: potency is the fitted concentration of half-maximal effect; % is set by controls: 0 for no effect and ±100 for the full control effect
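Delayed-death screen, second-generation endpoint: infected erythrocytes, 2% hematocrit, 0.05% parasitemia final; 96 hours at 37 C, 5% CO2; luciferase detection reagent; luminescence decrease equals reduced growth.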
Starred values were filed as active, the others as inactive; ? = inconclusive; · = no result given. Sampled rows, rich in hits. Any-hit rate of the full collection: about 21%. Unless noted, calls come from the whole dose curve; as a rule, active = well fitted inhibition curve with a large enough effect; inconclusive = small, poorly fitted or top-dose-only effect, or another doubt; inactive = no such curve, though single readings can be large or run the other way.

SMILES	Shiga toxin inh	CHX counter	HCV inhibitor	Pf growth 48h	HCMV antiviral	Pf growth 96h
CC(=O)NC(NC(=S)N1CCCCCC1)C(Cl)(Cl)Cl (stereo unspecified)	-19.1	-0.4	7.2%	-3.5%	9.1	74.5%
CCN(CC)CCCNC(=S)N(Cc1cccnc1)Cc1cc2cc(C)ccc2[nH]c1=O	17.8	-2.2	0.0%	2.33µM*	-11.6	5.86µM*
CCCN(CCC)C(=O)c1ccccc1C(=O)N(CCC)CCC	-2.7	-2.7	-1.6%	-2.3%	9.5	-18.8%
Cc1ccc2c(COC(=O)c3ccccc3Br)cc(=O)oc2c1	98.3*	34.0*	?	61.9%	-17.5	74.0%
Cc1ccc(C)c(N2CCN(CCCNC(=O)Cn3cc4c(n3)CCCCC4)CC2)c1	-4.6	-1.9	5.62µM*	?	-30.4	-16.4%
CC(=O)NC(Cc1cc(C)ccc1C)C(=O)N1CCN(C(=O)Nc2ccc(C(C)=O)cc2)CC1 (stereo unspecified)	13.5	16.6*	6.1%	-10.8%	·	·
Cc1ccc(C)c(S(=O)(=O)N2CCCC2CNC(=O)C(=O)NC2CCCC2)c1 (stereo unspecified)	·	·	-8.2%	?	-23.1	-13.2%
O=C(COC(=O)c1cccc(C(F)(F)F)c1)NC(=O)NC1CCCC1	·	·	13.4%	·	-38.9	·
Cn1c(C(=O)Nc2ccc3c(c2)OCO3)cc2sccc21	92.1*	38.9	-13.8%	-9.3%	183.0	·
CCCCc1nc2cc(C(=O)N3CCN(c4cnccn4)CC3)ccc2o1	11.5	11.5	-0.8%	-3.6%	-34.4	-24.2%
O=C(c1sccc1Cl)N1CCN(Cc2ccc3c(c2)OCO3)CC1	15.1	9.9	?	14.3%	30.9	47.8%
CC(=O)Nc1ccc(NC(=O)C(C)OC(=O)C23CC4CC(CC(Cl)(C4)C2)C3)cc1 (stereo unspecified)	·	·	7.6%	·	-16.0	·
Cc1ccc(-c2cc(C(=O)Nc3ccc(S(=O)(=O)N4CC(C)OC(C)C4)cc3)[nH]n2)c(O)c1 (stereo unspecified)	7.6	-1.0	4.1%	0.262µM*	?	0.657µM*
COC(=O)c1cc(NC(=O)CCc2c(C)nc3cc(-c4ccccc4)nn3c2C)cc(C(=O)OC)c1	·	·	·	·	7.6	·
O=C(Nc1cccnc1)C1OCCc2ccccc21 (stereo unspecified)	-1.4	-1.8	-2.9%	2.5%	-6.8	33.8%
O=C(CSc1ccc(-c2cccs2)nn1)N1CCCCCC1	44.1*	20.0*	-0.6%	35.1%	96.3	?
CCOc1ccc(CNC(=O)c2cc3oc4ccccc4c3n2C)cc1	33.2	12.8	-14.3%	12.2%	-83.2*	·
CCc1ccc(CNC(=O)c2ccc(NC(=O)N3CCCCc4ccccc43)cc2)cc1	·	·	·	·	-0.2	·
CCc1ccccc1NC(=O)N[C@@H](C)C(=O)O	71.3	-2.6	27.1%	7.2%	22.8	9.28µM*
O=C(Nc1nc2ccccc2[nH]1)C1CCN(C(=O)c2ccc(F)cc2)CC1	·	·	-2.2%	-6.7%	4.0	4.7%
Cc1ccc(OCC(=O)Oc2cccc(C)c2C)cc1	·	-1.0	20.4%	41.0%	32.9	11.7µM*
Cc1ccc(NC(=O)c2c(C)oc3ccc(O)c(CN(C)Cc4ccccc4)c23)c(C)c1	·	·	·	·	-66.8*	·
Cc1oc2ccc(O)c(CN(C)Cc3ccccc3)c2c1C(=O)Nc1ccccc1	·	·	·	·	-80.9*	·
COc1ccc(S(=O)(=O)NCC2CCCN(Cc3ccc(OC)cc3F)C2)cc1 (stereo unspecified)	-5.4	-1.7	?	8.8%	0.0	?
COc1ccc(Nc2nc(OC)nc(N3CCN(c4ccc(OC)cc4)CC3)n2)cc1	1.1	-0.2	-9.2%	9.28µM*	-36.8	?
SMILES	Shiga toxin inh	CHX counter	HCV inhibitor	Pf growth 48h	HCMV antiviral	Pf growth 96h
CCc1nc2ccc(Cc3ccc4nc(CC)[nH]c4c3)cc2[nH]1	42.5	20.7	-28.1%	?	?	-17.6%
COc1ccc(C(c2nnnn2Cc2ccccc2)N2CCN(c3ccccc3)CC2)cc1 (stereo unspecified)	-27.8	1.3	?	?	-22.6	13.1µM*
CCSc1nnc(NC(=O)C2CCCN(C(=O)c3ccc(Cl)cc3)C2)s1 (stereo unspecified)	·	·	·	·	-26.8	·
CC(C)CN(C(=O)c1cccs1)C1CCS(=O)(=O)C1 (stereo unspecified)	·	·	-3.9%	1.3%	-24.5	1.6%
CC(C)c1ccc(OC(=O)c2ccc3c(=O)n4c(nc3c2)CCC4)cc1	·	·	-47.7%	8.5%	-34.8	-8.9%
CCOP(=O)(Oc1ccccc1)c1c([N+](=O)[O-])cc(C(F)(F)F)cc1[N+](=O)[O-] (stereo unspecified)	-14.6	-3.1	6.4%	0.2%	-19.6	2.5%
C[C@H](CO)N1C[C@H](C)[C@H](CN(C)C(=O)Nc2ccc(-c3cccs3)cc2)OCc2cnnn2CCCC1=O	·	·	·	·	-60.7*	·
CCC(C)c1ccc(NC(=S)NCCn2cc(Br)cn2)cc1 (stereo unspecified)	12.9	-1.2	-26.2%	?	-15.5	?
O=C(CSc1nc2c([nH]c3ccccc32)c(=O)n1-c1ccccc1)Nc1ccccc1C(F)(F)F	·	·	·	·	36.2	·
S=c1[nH]nc(-c2ccco2)n1-c1ccc(Cl)cc1	-3.2	-1.3	13.2%	15.5%	-61.1*	29.9%
Cc1cccn2c(=O)c(/C=C(\C#N)C(=O)NC3CCS(=O)(=O)C3)c(Oc3ccccc3Cl)nc12 (stereo unspecified)	-3.8	-5.9	-14.9%	4.65µM*	59.4	?
Cc1cc(C=C2C(=O)c3ccccc3C2=O)c(C)n1-c1ccc(Cl)cc1	-6.4	13.8*	22.3%	11.3%	5.0	22.9%
O=C(c1ccccc1)c1ccc(OCC(=O)N2CCOCC2)cc1	46.0*	16.7	18.4%	27.5%	4.0	46.4%
COc1cccc(C(=O)N2CCC[C@H]2C(=O)N2CCC[C@H]2C(=O)N[C@H](C)c2ccccc2)c1	·	·	·	·	-15.1	·
COc1ccc(C2CC(c3ccc(Cl)cc3)=NN2C(=O)c2cccc([N+](=O)[O-])c2)cc1 (stereo unspecified)	13.8	19.1*	-2.4%	?	-28.6	?
CCOC(=O)c1c(C)[nH]c(C(=O)C(Cc2ccccc2)N(C)C)c1C (stereo unspecified)	33.8	20.1*	-3.8%	?	33.6	·
O=C(O)c1cc2c(ncc3c(=O)n(-c4ccccc4)[nH]c32)s1	·	·	·	·	-9.5	·
COc1ccc(C2C(C(=O)/C=C/c3ccco3)=C(O)C(=O)N2CCN2CCOCC2)cc1 (stereo unspecified)	12.9	6.0	11.2µM*	?	11.2	-15.2%
CCc1cccc(NC(=O)Cn2nc(C)c3sc4ccccc4c3c2=O)c1	·	·	·	·	13.9	·

Screens deposited in PubChem by National Center for Advancing Translational Sciences (NCATS).
